# Measured values from the supplement of paper PMC9433436.
# ± gives the standard deviation of the averaged measurements. The full ranking holds about 4,100 sequences; the median of “relative kcat/Km (krel) vs genomic leader AAAGAU” is about 1.7, and the highest 2% start at about 6.5. The entries come from a sample that favours the highest values as a whole.
# Target: T1, E. coli RNase P holoenzyme (M1 P RNA + rnpA protein) (UniProt P0A7Y8)
# T1 sequence: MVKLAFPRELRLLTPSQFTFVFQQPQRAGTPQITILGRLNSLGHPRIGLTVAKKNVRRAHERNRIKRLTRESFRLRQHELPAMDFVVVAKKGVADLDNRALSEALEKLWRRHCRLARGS
# Assay: relative kcat/Km (krel) vs genomic leader AAAGAU (relative (reference leader = 1)); higher = faster RNase P cleavage
# Description: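 HTS-Kin: a pool of ptRNA-Met (21C construct) with all 4096 combinations of 5' leader nucleotides N(-6) to N(-1) was processed in vitro by E. coli RNase P (P RNA + rnpA/C5 protein) under multiple-turnover conditions at 37 C, pH 8, 17.5 mM MgCl2. Residual substrate was Illumina-sequenced at several fractions reacted, and relative kcat/Km (krel) was computed by internal competition kinetics, calibrated to the genomic leader (AAAGAU = 1). The listed hexamer is the varied N(-6)..N(-1) leader (DNA letters), and it sits between a fixed 5' stem-loop flank (GCAUGCACGAAAGUGCGUGCUAUGAA) and the mature tRNA-Met starting GGCUACGUAGCUCAGUUGG. Two technical replicates are averaged.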
# [1] = fraction of substrate reacted: ~9-10% (9.79% repeat 1, 9.1% repeat 2)
# [2] = fraction of substrate reacted: ~13-16% (15.68% repeat 1, 13.17% repeat 2)
# [3] = fraction of substrate reacted: ~26-29% (28.66% repeat 1, 26.4% repeat 2)
Sequence,relative kcat/Km [1],relative kcat/Km [2],relative kcat/Km [3]
TACGCC,3.64 ± 0.043,5.35 ± 1.7,7.66 ± 3.3
GACCAT,3.62 ± 2.1,3.91 ± 0.13,5.96 ± 1.9
CAGGGA,,0.949 ± 0.58,1.06 ± 1
CCGGTA,1.49 ± 0.78,1.25 ± 0.69,
CGGACC,0.889 ± 0.39,0.714 ± 0.41,0.577 ± 0.38
CGTCAA,1.61 ± 0.25,3.42 ± 0.92,5.08 ± 1.4
TGCTCC,2.19 ± 0.87,2.31 ± 0.43,2.87 ± 0.78
GTCCAT,4.26 ± 0.8,6.41 ± 1.5,9.1 ± 4.4
TCATCT,2.18 ± 1.2,2.78 ± 0.36,4.09 ± 1
AGTGTT,0.435 ± 0.024,,1.34 ± 0.99
TGCCGA,2.99 ± 0.37,2.99 ± 1.4,4.69 ± 1.9
CTGACC,,0.599 ± 0.52,1.2 ± 0.63
CCGCCT,1.45 ± 0.15,,1.54 ± 0.38
TTCTAT,5.38 ± 0.96,7.59 ± 1.6,10.5 ± 4.7
CTCATT,3.69 ± 1.4,5.23 ± 0.62,7.36 ± 3
CAAATA,2.33 ± 2.3,1.68 ± 0.092,1.78 ± 0.47
GGGCAA,,1 ± 0.65,1.5 ± 0.79
TCCTGT,,,2.18 ± 1.6
AGTCAG,2.12 ± 2,1.91 ± 0.42,3.69 ± 0.62
TTATGC,3.22 ± 0.63,4.29 ± 0.74,6.16 ± 2.8
TCTAAG,2.04 ± 1.6,1.47 ± 0.52,2.47 ± 0.27
GTCACT,3.36 ± 0.97,3.29 ± 0.15,6.31 ± 2.5
TGTCAG,,1.4 ± 0.17,3.3 ± 0.62
GGTTAA,0.853 ± 0.094,1.16 ± 0.33,1.35 ± 0.6
TTCTCA,4.88 ± 2.1,5.74 ± 0.87,8.21 ± 3.6

Sequence,relative kcat/Km [1],relative kcat/Km [2],relative kcat/Km [3]
TACTTA,3.1 ± 0.66,4.1 ± 0.88,5.63 ± 2.6
GGGTTC,0.445 ± 0.035,0.916 ± 0.37,0.82 ± 0.16
CACGAA,4.26 ± 1.8,6 ± 1.6,7.87 ± 2.6
GTCGTA,2.55 ± 1.1,2.7 ± 0.23,3.88 ± 0.79
GGCAAC,2.31 ± 1.6,2.29 ± 0.56,3.36 ± 0.68
GGCGAC,2.53 ± 0.11,2.47 ± 1.2,4.08 ± 1.4
ACAGAG,,0.878 ± 0.38,1.94 ± 0.09
ATATAC,3.5 ± 2.1,3.99 ± 0.01,6.02 ± 2.1
TTCGAG,,1.96 ± 0.07,4.8 ± 1
TAATCG,,0.624 ± 0.13,1.73 ± 0.43
TTTTGG,0.508 ± 0.012,,0.844 ± 0.31
GAAGGT,,,1.31 ± 0.065
ACGCGA,2.19 ± 0.79,1.29 ± 0.1,2.07 ± 0.28
GGAGCT,1.22 ± 0.62,0.705 ± 0.57,1.64 ± 0.58
GGTAGA,2.41 ± 0.65,2.19 ± 0.26,3.13 ± 1.6
ATTTTT,2.48 ± 0.92,2.63 ± 0.22,3.89 ± 1.3
ACCTCA,3.35 ± 1.8,3.24 ± 0.27,4 ± 1.2
TTCCAG,2.51 ± 1.5,3.27 ± 0.64,5.49 ± 1.9
CGCCGT,0.516 ± 0.5,,1.06 ± 0.75
ATCTAT,3.93 ± 1.4,5.38 ± 1,7.98 ± 3.7
GTCATT,4.45 ± 1.6,5.21 ± 2,8.08 ± 4
CCTCAC,2.54 ± 0.75,3.07 ± 0.55,4.22 ± 1.2
CACGAT,1.78 ± 0.53,2.22 ± 0.33,3.42 ± 1.1
CCCTAC,4.32 ± 1.6,5.08 ± 2.3,7.32 ± 3.6
GTCTGA,3.86 ± 1.8,4.82 ± 1.2,6.97 ± 2.6

Sequence,relative kcat/Km [1],relative kcat/Km [2],relative kcat/Km [3]
TTCGAC,5.66 ± 1.9,7.11 ± 1.7,10.2 ± 4.3
GCCTTA,2.94 ± 1.2,3.35 ± 0.54,5.21 ± 1.5
TTTTAC,3.74 ± 1.1,4.76 ± 1.2,7.2 ± 3.2
TCATAT,4.21 ± 1.4,5.49 ± 1,8.18 ± 3.4
TCCTCC,3.65 ± 1.8,4.58 ± 1.2,6.57 ± 2.7
AACAAT,1.84 ± 0.24,3.26 ± 0.41,4.49 ± 1.9
CGGGCA,1.28 ± 0.55,0.965 ± 0.75,0.825 ± 0.17
TGTTGC,2.72 ± 0.32,2.95 ± 0.082,4.88 ± 1.9
TTCTGG,0.949 ± 0.38,0.819 ± 0.094,1.66 ± 0.46
ATCCCA,2.69 ± 1.7,2.52 ± 0.24,3.52 ± 0.92
TAAAGG,,,0.833 ± 0.34
GGTCAC,2.53 ± 0.97,2.2 ± 0.29,3.14 ± 0.83
GTCAAT,3.17 ± 0.8,4.56 ± 1.9,7.14 ± 3.8
TTATAC,4.34 ± 1.3,5.2 ± 0.6,7.47 ± 2.9
GCGTAC,2.64 ± 0.68,1.98 ± 0.25,3.77 ± 1.5
CGACGT,,2.25 ± 1.1,2.36 ± 1.5
GCCTAC,3.67 ± 1.2,4.5 ± 0.39,6.1 ± 2.4
CTCATG,,1.28 ± 0.22,3.1 ± 0.052
TTCGGA,,,1.79 ± 1
GTCTTG,2.05 ± 1.9,1.96 ± 0.21,3.58 ± 0.69
CACGAC,3.62 ± 0.058,5.56 ± 2.7,7.35 ± 3
GGATGC,1.44 ± 0.27,1.71 ± 0.79,2.74 ± 1
CACAAC,3.95 ± 1.3,4.05 ± 0.63,6.36 ± 2.1
CGTCCT,2.14 ± 0.34,2.06 ± 0.17,3 ± 1.2
CAGAGG,,,0.599 ± 0.16

Sequence,relative kcat/Km [1],relative kcat/Km [2],relative kcat/Km [3]
ATCTAG,2.49 ± 0.96,3.16 ± 1,5.72 ± 2.4
CGCTGG,0.49 ± 0.25,,
GTTTTA,2.83 ± 1.7,2.56 ± 0.17,3.52 ± 1
CCTTAT,3.19 ± 0.95,4.47 ± 0.36,6.48 ± 2.4
GTTTGC,2.91 ± 0.62,3.18 ± 0.81,5.13 ± 1.9
AGTCAT,3.31 ± 1.6,5 ± 1.1,6.79 ± 3.2
CAAAGC,1.07 ± 0.26,1.12 ± 1.1,1.94 ± 1.2
GATGGT,,,2.1 ± 0.88
CCCCGC,2.14 ± 1.4,2.8 ± 0.83,4.54 ± 1.6
GTCAAC,4.47 ± 1.7,5.05 ± 1.3,7.94 ± 3.1
CGGTCC,,,0.889 ± 0.14
TAATAT,3.78 ± 1.4,5.05 ± 0.28,7.45 ± 3.4
TCCCAA,4.73 ± 3.1,4.63 ± 0.2,6.94 ± 2.3
ACCCGC,3.03 ± 1.8,3.51 ± 0.3,4.87 ± 1.5
GGGCTT,,,0.481 ± 0.22
TACATT,3.85 ± 1.4,5.11 ± 0.79,7.56 ± 3.7
GTGCCC,1.01 ± 0.23,0.583 ± 0.44,1.13 ± 0.088
ATCCTA,3.22 ± 1.7,3.39 ± 0.28,4.55 ± 1.7
GGTAAC,1.47 ± 0.022,1.618 ± 0.0045,2.64 ± 1.5
TCCTGC,4.64 ± 1.6,5.78 ± 1.5,7.5 ± 3.9
GCTGAT,1.1 ± 0.57,1.1 ± 0.49,0.636 ± 0.14
TTCATA,4.76 ± 2.5,6.15 ± 0.55,8.54 ± 3.2
GGCACT,1.99 ± 1.6,1.75 ± 0.28,2.89 ± 1.2
AGCTTT,2.79 ± 1.2,2.71 ± 0.49,4.09 ± 1.6
TACGTA,2.14 ± 0.53,2.47 ± 0.38,3.67 ± 1.2
